# Measured values from PubChem BioAssay (EPA / NIEHS).
# Results filed as inconclusive are left out. Active and inactive are the calls of the source. Rule for the calls, unless noted: active = hit-call score of the fitted dose curve at least 0.9, where 1 is the maximum; inactive = score below 0.9.
# Tests used:
# [1] = CCTE_Simmons_MITO_basal_resp_rate: CCTE's HepG2 Seahorse XF Respirometric Screening Assay at Basal Respiratory State, Simmons Lab (AID 2284001); details: actives raise or lower the signal
# How it was run: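 Basal-phase OCR of HepG2 cells on a Seahorse XF96, analysed by bidirectional fit relative to DMSO vehicle; chemicals at 7 concentrations, 125 nM–100 uM final; three biological replicates; fenpyroximate and 2,4-dinitrophenol positive controls.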
# [2] = CCTE_Simmons_MITO_max_resp_rate: CCTE's HepG2 Seahorse XF Respirometric Screening Assay at Maximal Respiratory State [uncoupled], Simmons Lab (AID 2284002); details: actives raise or lower the signal
# How it was run: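 HepG2 oxygen consumption was read on a Seahorse XF96 after FCCP uncoupler injection, following test compound injection; 7 concentrations, 125 nM–100 uM final, three biological replicates. Bidirectional fitting against DMSO vehicle baseline.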
# [3] = CCTE_Simmons_MITO_inhib_resp_rate: CCTE's HepG2 Seahorse XF Respirometric Screening Assay at Inhibited Respiratory State [full ETC block], Simmons Lab (AID 2284006); details: actives raise or lower the signal
# How it was run: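 OCR read-out in the inhibited phase following rotenone/antimycin A, after compound and FCCP injections, in HepG2 cells. Seven concentrations (125 nM to 100 uM final), three biological replicates, 6-min cycles over 72 min; DMSO baseline.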
# [4] = CCTE_Simmons_MITO_viability: CellTiter-Glo Viability Assessment for CCTE's HepG2 Seahorse XF Respirometric Screening Assay [post-hoc], Simmons Lab (AID 2284007; active = hit-call score of the fitted dose curve at least 0.9, where 1 is the maximum;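 for AC50: cells exposed to chemical for 90 min before the ATP read; actives lower ATP signal relative to DMSO baseline meaning reduced viability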)
# How it was run: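 Luciferase-coupled ATP luminescence, single endpoint. HepG2, post-respirometry. Compound 125 nM–100 uM final, 7 conc., 90 min. n=3 biological, technical singles. DMSO vehicle/baseline; dichlone 10 nM–100 uM, 8 conc., as positive control.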
# [5] = CCTE_Harrill_HTTr_Viability_MCF7: CCTE's 6-hour Cell Viability Assessment for the High-Throughput Transcriptomics (HTTr) Platform, in MCF-7 cells cultured in DMEM + 10% fetal bovine serum, Harrill Lab (AID 2284010)
# How it was run: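 PI exclusion, high-content imaging; 8-pt dilution series, 6 h exposure; bidirectional fit vs DMSO (neg. ctrl/baseline); gain of signal = loss of membrane integrity.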
# [6] = CCTE_Harrill_HTTr_Apoptosis_MCF7: CCTE's 6-hour Apoptosis Assessment for the High-Throughput Transcriptomics (HTTr) Platform, in MCF-7 cells cultured in DMEM + 10% fetal bovine serum, Harrill Lab (AID 2284011)
# How it was run: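 MCF-7 cells in DMEM + 10% fetal bovine serum were exposed to chemicals for 6 hours over an eight-point dilution series. Caspase-3/7 activation was imaged by high content imaging with CellEvent Caspase 3/7 Green; bidirectional fitting used DMSO as baseline.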
# [7] = CCTE_Shafer_MEA_acute_spike_number: CCTE's Neural Acute Assay for Total Number of Spikes, Shafer Lab (AID 2284008);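 for AC50: curve fitted for decrease in spike count so AC50 reflects inhibitors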
# How it was run: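 Primary rat cortical neurons on 16-electrode MEA wells; on DIV 13 or 15, 40-min baseline then 40-min recording with compound (0.03-40 uM) at 37 C. Spikes detected at 8x rms noise; percent change versus baseline, DMSO as negative control.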
# [8] = CCTE_Shafer_MEA_acute_burst_number: CCTE's Neural Acute Assay for Single-Electrode Bursts, Shafer Lab (AID 2284013)
# How it was run: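 Percent change in single-electrode burst number per well, from 40-min recordings taken before and after adding compound (0.03-40 uM) to primary rat cortical neurons on MEA plates at DIV 13 or 15, 37 C.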
# [9] = CCTE_Shafer_MEA_acute_burst_duration_mean: CCTE's Neural Acute Assay for Mean Burst Duration, Shafer Lab (AID 2284014);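 note: hits are decreases in mean burst duration relative to DMSO controls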
# How it was run: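 Rat cortical cultures, DIV 13/15; 40 min baseline, then 40 min with compound (0.03-40 uM), 37 C. Spikes: 300-5000 Hz band-pass, 8x rms threshold. Read-out: % change in mean single-electrode burst duration, DMSO-referenced, loss direction.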
# [10] = CCTE_Shafer_MEA_acute_burst_percentage_mean: CCTE's Neural Acute Assay for Percentage of Spikes in a Burst, Shafer Lab (AID 2284017);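 for AC50: curve fitted for loss of signal so potency reflects decreased burst percentage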
# How it was run: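 Compounds were tested at 0.03-40 uM on primary rat cortical neuron networks grown over microelectrodes, with at least three wells per compound. Spontaneous firing was recorded for 40 min before and 40 min after dosing, and the change in burst percentage was computed per well.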
# [11] = CCTE_Shafer_MEA_acute_burst_percentage_std: CCTE's Neural Acute Assay for Standard Deviation of Burst Percentage, Shafer Lab (AID 2284018);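 note: fitted in the negative direction so actives lower burst percentage SD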
# How it was run: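 Rat primary cortical neurons on 48-well MEAs, DIV 13 or 15, 37 C. 40-min baseline then 40-min recording with compound (0.03-40 uM); well-level SD of per-electrode burst spike percentage, expressed as percent change from baseline.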
# [12] = CCTE_Shafer_MEA_acute_per_network_burst_spike_number_mean: CCTE's Neural Acute Assay for Average Number of Spikes in a Network Burst, Shafer Lab (AID 2284019)
# How it was run: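 Rat cortical cultures, DIV 13/15; spike threshold 8x rms noise, 300-5000 Hz band-pass, 12.5 kHz sampling; wells need >/= 10 active electrodes. Compound 0.03-40 uM, 40 min, 37 C; % change vs own baseline, DMSO negative control.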
# [13] = CCTE_Shafer_MEA_acute_per_network_burst_electrodes_number_mean: CCTE's Neural Acute Assay for Mean Number of Electrodes in a Network Burst, Shafer Lab (AID 2284021);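 note: curves fitted for decreases only so hits reduce electrodes per burst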
# How it was run: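 Rat primary cortical neurons on 16-electrode MEA wells were recorded 40 min at baseline on DIV 13 or 15, then 40 min after compound (0.03-40 uM), at 37 C. Value is percent change per well, fitted in loss direction versus DMSO.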
# [14] = CCTE_Shafer_MEA_acute_network_burst_percentage: CCTE's Neural Acute Assay for Percentage of Network Bursts, Shafer Lab (AID 2284022);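 note: curves fitted for loss so actives lower network burst percentage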
# How it was run: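 Primary rat cortical neurons on 16-electrode MEA wells, treated on DIV 13 or 15 with compound (0.03-40 uM); 40-min baseline and 40-min post-exposure recordings at 37 C. Value is percent change in spikes within network bursts versus baseline, DMSO negative control.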
# [15] = CCTE_Shafer_MEA_acute_cross_correlation_area: CCTE's Neural Acute Assay for Area of Cross Correlation, Shafer Lab (AID 2284024);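 note: area under pooled inter-electrode spike cross-correlation near zero lag as percent change from own baseline; curves fitted for loss of cross-correlation area so actives lower synchrony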
# How it was run: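 Primary rat cortical neurons on 48-well MEA plates (16 electrodes/well) were recorded 40 min at baseline on DIV 13 or 15, then 40 min with compound (0.03-40 uM) at 37 C; cross-correlation area expressed as percent change from baseline.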
# [16] = CCTE_Shafer_MEA_acute_cross_correlation_HWHM: CCTE's Neural Acute Assay for Cross Correlation at Half Width at Half Maximum, Shafer Lab (AID 2284026);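 note: percent change per well from pre-dose baseline in spike cross-correlogram half width; hits are a decrease in cross-correlogram half width relative to DMSO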
# How it was run: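 Primary rat cortical neurons on 16-electrode MEA wells; 40-min baseline on DIV 13 or 15, then 40-min recording with compound (0.03-40 uM) at 37 C. HWHM of spike cross-correlogram expressed as percent change from baseline per well, DMSO reference.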
# [17] = CCTE_Harrill_HTTr_CellCount_MCF7: CCTE's Cell Proliferation Assessment for the High-Throughput Transcriptomics (HTTr) Platform, Harrill Lab (AID 2284012; active = hit-call score of the fitted dose curve at least 0.9, where 1 is the maximum;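 note: count of Hoechst-stained nuclei per well by high-content imaging in MCF-7 cells; cells exposed to compound for six hours; intended direction is loss of nuclei count meaning fewer cells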)
# How it was run: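 Readout: Hoechst nuclear count by high-content imaging. MCF-7, 8-point dilution series, 6 h exposure. Bidirectional fit vs DMSO baseline.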
smiles,measurement,setting,value
Cc1nccn1-c1ccc(Sc2cccc(C3(C(N)=O)CCOCC3)c2)cc1,AC50,[1],9.2 µM (active)
same,AC50,[2],5.55 µM (active)
same,AC50,[3],13.2 µM (active)
same,outcome,[4],inactive
same,outcome,[5],inactive
same,outcome,[6],inactive
C=CCc1cc(S(=O)(=O)c2ccc(O)c(CC=C)c2)ccc1O,AC50,[1],12.3 µM (active)
same,AC50,[2],8.67 µM (active)
same,outcome,[3],inactive
same,outcome,[4],inactive
same,outcome,[7],inactive
same,outcome,[5],inactive
same,outcome,[6],inactive
same,outcome,[8],inactive
same,outcome,[9],inactive
same,outcome,[10],inactive
same,outcome,[11],inactive
same,outcome,[12],inactive
same,outcome,[13],inactive
same,outcome,[14],inactive
same,outcome,[15],inactive
same,outcome,[16],inactive
CC(C)C(=O)Nc1ccc([N+](=O)[O-])c(C(F)(F)F)c1,AC50,[7],5.06 µM (active)
same,outcome,[5],inactive
same,outcome,[6],inactive
same,outcome,[17],inactive
same,outcome,[8],inactive
same,outcome,[9],inactive
same,AC50,[10],6.55 µM (active)
same,outcome,[11],inactive
same,outcome,[12],inactive
same,outcome,[13],inactive
same,AC50,[14],34.4 µM (active)
same,outcome,[15],inactive
same,AC50,[16],5.73 µM (active)
CCCc1ccccc1,outcome,[7],inactive
same,outcome,[8],inactive
same,outcome,[9],inactive
same,outcome,[10],inactive
same,outcome,[11],inactive
same,outcome,[12],inactive
same,outcome,[13],inactive
same,outcome,[14],inactive
same,outcome,[15],inactive
same,outcome,[16],inactive
CC(C)c1nnc2ccc(-c3ocnc3-c3cc(F)ccc3F)cn12,AC50,[1],25.6 µM (active)
same,AC50,[2],76.2 µM (active)
same,outcome,[3],inactive
same,AC50,[4],50 µM (active)
same,outcome,[5],inactive
same,outcome,[6],inactive
CC(C)CC(C)O (stereo not given),outcome,[5],inactive
same,outcome,[6],inactive
O=C(O)c1cccc(C[C@@H]2COc3ccc(OCc4nc5cc(F)ccc5s4)cc3[C@@H]2O)c1,outcome,[1],inactive
same,AC50,[2],25 µM (active)
same,outcome,[3],inactive
same,outcome,[4],inactive
same,outcome,[5],inactive
same,outcome,[6],inactive
c1ccc2cc3ccccc3cc2c1,AC50,[7],0.003 µM (active)
same,outcome,[5],inactive
same,outcome,[6],inactive
same,AC50,[8],0.0075 µM (active)
same,outcome,[9],inactive
same,outcome,[10],inactive
same,outcome,[11],inactive
same,outcome,[12],inactive
same,outcome,[13],inactive
same,AC50,[14],0.003 µM (active)
same,AC50,[15],6.87 nM (active)
same,outcome,[16],inactive
O=c1[nH]cnc2c1ncn2[C@H]1CC[C@@H](CO)O1,outcome,[5],inactive
same,outcome,[6],inactive
OCc1ccccc1,outcome,[7],inactive
same,outcome,[5],inactive
same,outcome,[6],inactive
same,outcome,[17],inactive
same,outcome,[8],inactive
same,outcome,[9],inactive
same,outcome,[10],inactive
same,outcome,[11],inactive
same,outcome,[12],inactive
same,outcome,[13],inactive
same,outcome,[14],inactive
same,outcome,[15],inactive
same,outcome,[16],inactive
CC[C@H](C)C(=O)O[C@H]1C[C@H](O)C=C2C=C[C@H](C)[C@H](CC[C@@H](O)C[C@@H](O)CC(=O)O)[C@H]21,outcome,[7],inactive
same,outcome,[5],inactive
same,outcome,[6],inactive
same,outcome,[8],inactive
same,outcome,[9],inactive
same,outcome,[10],inactive
same,outcome,[11],inactive
same,outcome,[12],inactive
same,outcome,[13],inactive
same,outcome,[14],inactive
same,outcome,[15],inactive
same,outcome,[16],inactive
O=C(O)c1cccc(C(=O)O)c1,outcome,[5],inactive
same,outcome,[6],inactive
Cc1ncc([C@@H](CCCCCCc2ccc3c(n2)NCCC3)CC(=O)O)cn1,outcome,[7],inactive
same,AC50,[5],62.6 nM (active)
same,AC50,[6],1.6 µM (active)
same,AC50,[17],321 nM (active)
same,outcome,[8],inactive
same,outcome,[9],inactive
same,outcome,[10],inactive
same,outcome,[11],inactive
same,outcome,[12],inactive
same,outcome,[13],inactive
same,outcome,[14],inactive
same,outcome,[15],inactive
same,outcome,[16],inactive
COc1cc2c(c(OC)c1OC)-c1ccc(OC)c(=O)cc1[C@@H](NC(C)=O)CC2,outcome,[7],inactive
same,outcome,[5],inactive
same,outcome,[6],inactive
same,outcome,[17],inactive
same,AC50,[8],34 µM (active)
same,outcome,[9],inactive
same,outcome,[10],inactive
same,outcome,[11],inactive
same,outcome,[12],inactive
same,AC50,[13],31.6 µM (active)
same,AC50,[14],4.03 µM (active)
same,outcome,[15],inactive
same,outcome,[16],inactive
O=C(O)[C@H](O)[C@@H](O)C(=O)O,outcome,[5],inactive
same,outcome,[6],inactive
Cn1c(=O)c2[nH]cnc2n(C)c1=O,outcome,[7],inactive
same,outcome,[5],inactive
same,outcome,[6],inactive
same,outcome,[8],inactive
same,outcome,[9],inactive
same,outcome,[10],inactive
same,outcome,[11],inactive
same,outcome,[12],inactive
same,outcome,[13],inactive
same,outcome,[14],inactive
same,outcome,[15],inactive
same,outcome,[16],inactive
CCCCCCCC1CCC(=O)O1 (stereo not given),AC50,[1],46.4 µM (active)
same,outcome,[2],inactive
same,outcome,[3],inactive
same,outcome,[7],inactive
same,outcome,[5],inactive
same,outcome,[6],inactive
same,outcome,[17],inactive
same,outcome,[8],inactive
same,outcome,[9],inactive
same,AC50,[10],20 µM (active)
same,outcome,[11],inactive
same,outcome,[12],inactive
same,outcome,[13],inactive
same,outcome,[14],inactive
same,outcome,[15],inactive
